# Reference: PubChem BioAssay (EPA / NIEHS)
# Records with an inconclusive call do not appear. The source made the active and inactive calls. The calls were made as follows, unless noted: active = hit-call score of the fitted dose curve at least 0.9, where 1 is the maximum; inactive = score below 0.9.
# What was measured:
# [1] = biological target: Retinoic acid receptor RXR-alpha (Homo sapiens) (UniProt P19793); test: ATG_RXRa_TRANS: Attagene TRANS-FACTORIAL HepG2 Assay for human Retinoid X Receptor alpha (RXRa) (AID 2283012; active = hit-call score of the fitted dose curve at least 0.9, where 1 is the maximum)
# Sequence of Retinoic acid receptor RXR-alpha (Homo sapiens) (P19793 whole entry, looked up, the tested form may be a part): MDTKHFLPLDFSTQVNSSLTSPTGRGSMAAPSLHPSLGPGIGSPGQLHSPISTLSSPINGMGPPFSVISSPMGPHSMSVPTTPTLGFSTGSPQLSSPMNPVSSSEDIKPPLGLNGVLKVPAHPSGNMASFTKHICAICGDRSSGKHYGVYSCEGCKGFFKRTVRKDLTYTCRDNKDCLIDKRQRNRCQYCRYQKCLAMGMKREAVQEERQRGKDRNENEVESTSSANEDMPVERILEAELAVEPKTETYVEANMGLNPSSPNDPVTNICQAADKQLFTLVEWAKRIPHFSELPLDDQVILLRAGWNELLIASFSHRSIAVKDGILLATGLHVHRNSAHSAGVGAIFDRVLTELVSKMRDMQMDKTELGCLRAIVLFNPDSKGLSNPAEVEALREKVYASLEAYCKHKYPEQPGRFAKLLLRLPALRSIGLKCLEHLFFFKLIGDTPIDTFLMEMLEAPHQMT
# Method in brief: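 Read-out: fluorescent reporter-transcript fragments quantified by capillary electrophoresis after RT-PCR. Transiently transfected HepG2 cells carrying GAL4-UAS reporters and NR-GAL4 chimeras were exposed to chemical for 24 h; activity scored as increase over DMSO.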
# [2] = biological target: human Retinoid X Receptor beta (RXRb), RXRB (gene 6257) (UniProt P28702); test: ATG_RXRb_TRANS: Attagene TRANS-FACTORIAL HepG2 Assay for human Retinoid X Receptor beta (RXRb) (AID 2283013; active = hit-call score of the fitted dose curve at least 0.9, where 1 is the maximum)
# Sequence of human Retinoid X Receptor beta (RXRb), RXRB (gene 6257) (P28702 whole entry, looked up, the tested form may be a part): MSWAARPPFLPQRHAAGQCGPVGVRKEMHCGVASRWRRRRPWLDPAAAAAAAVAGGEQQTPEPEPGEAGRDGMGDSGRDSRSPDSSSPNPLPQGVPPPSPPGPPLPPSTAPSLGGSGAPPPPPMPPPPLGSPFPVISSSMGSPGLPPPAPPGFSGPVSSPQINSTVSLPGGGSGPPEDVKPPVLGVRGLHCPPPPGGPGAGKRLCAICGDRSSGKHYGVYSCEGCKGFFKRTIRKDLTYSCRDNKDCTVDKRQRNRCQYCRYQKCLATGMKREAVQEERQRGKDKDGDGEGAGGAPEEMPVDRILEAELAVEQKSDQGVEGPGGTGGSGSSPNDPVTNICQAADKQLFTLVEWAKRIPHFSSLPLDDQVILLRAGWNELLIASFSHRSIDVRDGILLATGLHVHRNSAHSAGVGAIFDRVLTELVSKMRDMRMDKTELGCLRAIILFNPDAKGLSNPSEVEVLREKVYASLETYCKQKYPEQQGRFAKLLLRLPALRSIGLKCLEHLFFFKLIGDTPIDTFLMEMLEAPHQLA
# Method in brief: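 Read-out: reporter mRNA induction via RT-PCR plus capillary electrophoresis fluorescence, analysed as signal increase relative to DMSO. Cells were human HepG2, transiently transfected with GAL4-UAS reporter constructs and chimeric receptor-Gal4 fusions, dosed for 24 h.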
# [3] = read-out: E-selectin (Homo sapiens) (UniProt P16581); test: BSK_3C_Eselectin: BioMAP Diversity Plus: 3C Assay for Eselectin Biomarker Activity (AID 2283015); conditions: primary human endothelial cells (HUVEC); actives raise or lower the signal;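 as to outcome: cell surface E-selectin protein quantified by ELISA 24 h after dosing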
# Method in brief: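 Primary human umbilical vein endothelial cells (3C system), read 24 h after compound addition; E-selectin measured by ELISA. Bidirectional curve fitting against DMSO baseline; cytotoxicity by parallel SRB total-protein staining.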
# [4] = read-out: Interleukin-1 alpha (IL1a), IL1A (gene 3552); test: BSK_BE3C_IL1a: BioMAP Diversity Plus: BE3C Assay for Interleukin-1 alpha (IL1a) Biomarker Activity (AID 2283016); conditions: primary human bronchial epithelial cells; actives raise or lower the signal
# Method in brief: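 ELISA read-out of IL-1a from human lung bronchial epithelial primary cells, 24 h post-dose. Gain or loss of signal fitted relative to DMSO negative control.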
# [5] = read-out: Monocyte Chemoattractant Protein-1 (MCP1), CCL2 (gene 6347); test: BSK_3C_MCP1: BioMAP Diversity Plus: 3C Assay for Monocyte Chemoattractant Protein-1 (MCP1) Biomarker Activity (AID 2283017); conditions: primary human endothelial cells (HUVEC); actives raise or lower the signal
# Method in brief: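 Human umbilical vein endothelial cells (3C system) exposed to chemicals for 24 h; MCP-1 quantified by ELISA against the DMSO baseline with bidirectional fitting, and parallel SRB staining used to assess cytotoxicity.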
# [6] = read-out: Monocyte Chemoattractant Protein-1 (MCP1), CCL2 (gene 6347); test: BSK_4H_MCP1: BioMAP Diversity Plus: 4H Assay for Monocyte Chemoattractant Protein-1 (MCP1) Biomarker Activity (AID 2283018); conditions: primary human endothelial cells (HUVEC); actives raise or lower the signal
# Method in brief: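 HUVEC primary cells, 24 h post-dose, MCP-1 by ELISA. Gain or loss of signal fitted bidirectionally vs DMSO baseline. Cytotoxicity: SRB stain (0.1% after 10% TCA fixation), read 560 nm, parallel cultures.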
# [7] = read-out: Human Leukocyte Antigen - DR isotype (HLADR), HLA-DRA (gene 3122); test: BSK_3C_HLADR: BioMAP Diversity Plus: 3C Assay for Human Leukocyte Antigen - DR isotype (HLADR) Biomarker Activity (AID 2283019); conditions: primary human endothelial cells (HUVEC); actives raise or lower the signal;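 as to outcome: ELISA of cell-surface HLA-DR on HUVEC 24 h after dosing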
# Method in brief: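 HUVEC monoculture, HLA-DR measured by ELISA 24 h after chemical dosing. Fitted bidirectionally against DMSO baseline; parallel SRB staining assessed cytotoxicity, with 3C proliferation read by SRB at 48 h.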
# [8] = read-out: Interleukin-8 (IL8), CXCL8 (gene 3576); test: BSK_3C_IL8: BioMAP Diversity Plus: 3C Assay for Interleukin-8 (IL8) Biomarker Activity (AID 2283020); conditions: primary human endothelial cells (HUVEC); actives raise or lower the signal
# Method in brief: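 HUVEC, 3C stimulation; 24 h compound exposure; IL-8 read by ELISA; gain or loss of signal fitted relative to DMSO control.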
# [9] = read-out: Monokine induced gamma interferon (MIG), CXCL9 (gene 4283); test: BSK_3C_MIG: BioMAP Diversity Plus: 3C Assay for Monokine induced gamma interferon (MIG) Biomarker Activity (AID 2283021); conditions: primary human endothelial cells (HUVEC); actives raise or lower the signal;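 as to AC50: MIG protein level measured by immunoassay in the treated endothelial cultures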
# Method in brief: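 HUVEC, 3C system; 24 h chemical exposure; MIG by ELISA; bidirectional fit vs DMSO baseline.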
# [10] = BSK_3C_SRB: Viability Assessment in the BioMAP Diversity Plus: 3C Assay (AID 2283023); conditions: primary human endothelial cells (HUVEC);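 also: fitted both ways against DMSO so a hit may be signal rise or drop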
# Method in brief: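 Human umbilical vein endothelial cells in the 3C system, treated 24 h. Total protein measured by 0.1% sulforhodamine B staining after 10% TCA fixation, read at 560 nm; bidirectional fit versus DMSO.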
# [11] = read-out: Matrix Metallopeptidase 1 (MMP1), MMP1 (gene 4312); test: BSK_BE3C_MMP1: BioMAP Diversity Plus: BE3C Assay for Matrix Metallopeptidase 1 (MMP1) Biomarker Activity (AID 2283024); conditions: primary human bronchial epithelial cells; actives raise or lower the signal
# Method in brief: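 ELISA read-out of MMP1 in human lung bronchial epithelial primary cultures, 24 h post-dose; bidirectional curve fit vs DMSO baseline, gain or loss of signal scored.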
# [12] = BSK_3C_Vis: BioMAP Diversity Plus: 3C Assay for Morphology Visualization (AID 2283025); conditions: primary human endothelial cells (HUVEC);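 also: fitted both ways so gain or loss versus DMSO counts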;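 as to AC50: light microscopy image of cell morphology used as background control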
# Method in brief: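 HUVEC, 3C system; light microscopy of morphology at 24 h post-dose. Bidirectional fit vs DMSO baseline. Secondary readout, background-control function.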
# [13] = read-out: Pselectin, SELP (gene 6403); test: BSK_4H_Pselectin: BioMAP Diversity Plus: 4H Assay for Pselectin Biomarker Activity (AID 2283026); conditions: primary human endothelial cells (HUVEC); actives raise or lower the signal
# Method in brief: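 HUVEC, 24 h chemical exposure; P-selectin read by ELISA. Bidirectional curve fit vs DMSO baseline; gain or loss of signal scored.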
# [14] = BSK_4H_SRB: Viability Assessment in the BioMAP Diversity Plus: 4H Assay (AID 2283027); conditions: primary human endothelial cells (HUVEC);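 also: cells exposed to compound for 24 h before staining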;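 as to AC50: curves fitted both ways versus DMSO so AC50 may be loss or gain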
# Method in brief: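 HUVEC, 24 h post-dose; 10% TCA fix, 0.1% SRB stain, A560 nm. Total protein = overt cytotoxicity, parallel to biomarker read. Bidirectional fit vs DMSO baseline.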
# [15] = BSK_BE3C_SRB: Viability Assessment in the BioMAP Diversity Plus: BE3C Assay (AID 2283028); conditions: primary human bronchial epithelial cells;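 as to AC50: fitted both ways so AC50 may mark signal gain or loss versus DMSO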
# Method in brief: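 Human bronchial epithelial primary cells in confluent culture, 24 h after chemical dosing; total protein by 0.1% SRB staining after 10% TCA fixation, read at 560 nm. Bidirectional fitting versus DMSO baseline.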
# [16] = read-out: Thrombomodulin, THBD (gene 7056); test: BSK_3C_Thrombomodulin: BioMAP Diversity Plus: 3C Assay for Thrombomodulin Biomarker Activity (AID 2283029); conditions: primary human endothelial cells (HUVEC); actives raise or lower the signal
# Method in brief: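 HUVEC, 3C conditions; compound 24 h; thrombomodulin by ELISA; bidirectional curve fit vs DMSO baseline; parallel SRB total-protein staining for cytotoxicity.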
# [17] = read-out: Urokinase-type plasminogen activator receptor (uPAR), PLAUR (gene 5329); test: BSK_4H_uPAR: BioMAP Diversity Plus: 4H Assay for Urokinase-type plasminogen activator receptor (uPAR) Biomarker Activity (AID 2283030); conditions: primary human endothelial cells (HUVEC); actives raise or lower the signal
# Method in brief: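 Human umbilical vein endothelial cells in the 4H system, 24 h after chemical dosing. Cell-surface uPAR measured by ELISA, fitted in both directions versus DMSO; cytotoxicity checked by SRB total protein in parallel cultures.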
# [18] = read-out: Vascular endothelial growth factor receptor 2 (Homo sapiens) (UniProt P35968); test: BSK_4H_VEGFRII: BioMAP Diversity Plus: 4H Assay for Vascular endothelial growth factor receptor 2 (VEGFR2) Biomarker Activity (AID 2283031); conditions: primary human endothelial cells (HUVEC); actives raise or lower the signal;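 as to AC50: cell-surface VEGFR2 protein level quantified by ELISA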
# Method in brief: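 Primary human umbilical vein endothelial cells (4H system), 24 h exposure; cell-surface VEGFR2 measured by ELISA. Bidirectional fitting versus DMSO; cytotoxicity checked in parallel by SRB total-protein staining.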
# [19] = biological target: human Vitamin D Receptor (VDR), VDR (gene 7421) (UniProt P11473); test: ATG_VDR_TRANS: Attagene TRANS-FACTORIAL HepG2 Assay for human Vitamin D Receptor (VDR) (AID 2283022; active = hit-call score of the fitted dose curve at least 0.9, where 1 is the maximum)
# Sequence of human Vitamin D Receptor (VDR), VDR (gene 7421) (P11473 whole entry, looked up, the tested form may be a part): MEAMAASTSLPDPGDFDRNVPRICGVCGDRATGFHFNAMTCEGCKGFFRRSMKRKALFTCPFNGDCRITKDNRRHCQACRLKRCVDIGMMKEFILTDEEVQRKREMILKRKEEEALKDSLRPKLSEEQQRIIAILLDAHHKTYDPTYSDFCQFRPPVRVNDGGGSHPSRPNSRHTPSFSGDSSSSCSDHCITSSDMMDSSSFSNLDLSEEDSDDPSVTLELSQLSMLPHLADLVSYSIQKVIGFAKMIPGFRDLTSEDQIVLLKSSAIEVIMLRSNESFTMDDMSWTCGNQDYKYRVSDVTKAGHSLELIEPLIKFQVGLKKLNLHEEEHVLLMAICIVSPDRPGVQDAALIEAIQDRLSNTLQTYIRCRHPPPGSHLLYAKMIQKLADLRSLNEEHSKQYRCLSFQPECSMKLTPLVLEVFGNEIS
# Method in brief: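 HepG2 cells were transiently transfected with GAL4-UAS reporter units and a chimeric VDR-Gal4 construct, then dosed for 24 hours. Reporter mRNA was quantified by RT-PCR, fluorescent labeling, HpaI digestion and capillary electrophoresis; gain of signal analysed vs DMSO.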
# [20] = biological target: human Thyroid Receptor alpha (THRa1), THRA (gene 7067) (UniProt P10827); test: ATG_THRa1_TRANS: Attagene TRANS-FACTORIAL HepG2 Assay for human Thyroid Receptor alpha (THRa1) (AID 2283014; active = hit-call score of the fitted dose curve at least 0.9, where 1 is the maximum)
# Sequence of human Thyroid Receptor alpha (THRa1), THRA (gene 7067) (P10827 whole entry, looked up, the tested form may be a part): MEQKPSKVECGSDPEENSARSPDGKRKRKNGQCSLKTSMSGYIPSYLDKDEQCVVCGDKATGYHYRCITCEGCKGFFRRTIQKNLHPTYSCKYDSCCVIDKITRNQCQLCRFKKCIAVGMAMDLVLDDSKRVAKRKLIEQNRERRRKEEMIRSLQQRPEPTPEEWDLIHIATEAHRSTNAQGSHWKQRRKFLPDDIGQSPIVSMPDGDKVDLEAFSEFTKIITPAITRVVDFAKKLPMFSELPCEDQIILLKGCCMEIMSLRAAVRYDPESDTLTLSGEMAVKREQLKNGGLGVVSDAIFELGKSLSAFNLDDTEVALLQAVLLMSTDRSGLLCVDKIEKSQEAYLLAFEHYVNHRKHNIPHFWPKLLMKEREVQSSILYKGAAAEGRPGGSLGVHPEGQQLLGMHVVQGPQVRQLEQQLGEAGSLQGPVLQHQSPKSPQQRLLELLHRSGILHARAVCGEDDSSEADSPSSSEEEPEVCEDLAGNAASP
# Method in brief: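 HepG2 cells transiently transfected with chimeric NR-Gal4 and GAL4-UAS reporter units, dosed 24 h. Reporter mRNA quantified by RT-PCR, fluorescent labeling, HpaI digestion and capillary electrophoresis; gain-of-signal fit versus DMSO.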
# Sequence of E-selectin (Homo sapiens) (P16581 whole entry, looked up): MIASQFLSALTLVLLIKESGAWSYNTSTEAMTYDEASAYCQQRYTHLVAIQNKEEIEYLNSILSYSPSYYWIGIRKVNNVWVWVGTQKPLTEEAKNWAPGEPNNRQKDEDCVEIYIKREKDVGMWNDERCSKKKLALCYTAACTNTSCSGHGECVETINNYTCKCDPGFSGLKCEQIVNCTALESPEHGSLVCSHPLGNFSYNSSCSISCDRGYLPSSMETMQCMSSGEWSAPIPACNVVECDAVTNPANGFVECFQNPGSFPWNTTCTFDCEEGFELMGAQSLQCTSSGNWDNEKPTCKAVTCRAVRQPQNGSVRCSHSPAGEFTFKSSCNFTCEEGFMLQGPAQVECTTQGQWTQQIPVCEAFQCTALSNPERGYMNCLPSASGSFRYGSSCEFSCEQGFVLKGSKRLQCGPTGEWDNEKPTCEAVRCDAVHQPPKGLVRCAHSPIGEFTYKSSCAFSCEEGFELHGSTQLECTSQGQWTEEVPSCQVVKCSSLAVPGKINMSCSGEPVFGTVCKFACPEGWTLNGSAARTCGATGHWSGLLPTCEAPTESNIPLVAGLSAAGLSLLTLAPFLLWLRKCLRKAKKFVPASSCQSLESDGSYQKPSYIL
smiles,measurement,setting,value
COc1cc(C=O)ccc1O,outcome,[1],inactive
same,outcome,[2],inactive
same,outcome,[3],inactive
same,outcome,[4],inactive
same,outcome,[5],inactive
same,outcome,[6],inactive
same,outcome,[7],inactive
same,outcome,[8],inactive
same,outcome,[9],inactive
same,outcome,[10],inactive
same,outcome,[11],inactive
same,outcome,[12],inactive
same,outcome,[13],inactive
same,outcome,[14],inactive
same,outcome,[15],inactive
same,outcome,[16],inactive
same,outcome,[17],inactive
same,outcome,[18],inactive
CCCCC(CC)COC(=O)CC(C(=O)OCC(CC)CCCC)S(=O)(=O)O (stereo not drawn),outcome,[1],inactive
same,outcome,[2],inactive
same,AC50,[3],38.1 µM (active)
same,AC50,[4],11.6 µM (active)
same,AC50,[5],31.4 µM (active)
same,AC50,[6],29.3 µM (active)
same,AC50,[7],37.9 µM (active)
same,AC50,[8],30.6 µM (active)
same,AC50,[9],38 µM (active)
same,outcome,[19],inactive
same,AC50,[10],31.2 µM (active)
same,AC50,[11],10.2 µM (active)
same,AC50,[12],37.5 µM (active)
same,AC50,[13],32.2 µM (active)
same,AC50,[14],38 µM (active)
same,AC50,[15],6.46 µM (active)
same,AC50,[17],39 µM (active)
same,outcome,[18],inactive
Nc1nc(N)c2nc(CNc3ccc(C(=O)N[C@@H](CCC(=O)O)C(=O)O)cc3)cnc2n1,outcome,[1],inactive
same,outcome,[20],inactive
same,outcome,[3],inactive
same,outcome,[4],inactive
same,outcome,[5],inactive
same,outcome,[6],inactive
same,outcome,[7],inactive
same,outcome,[8],inactive
same,outcome,[9],inactive
same,outcome,[19],inactive
same,outcome,[10],inactive
same,outcome,[11],inactive
same,outcome,[12],inactive
same,outcome,[13],inactive
same,outcome,[14],inactive
same,outcome,[15],inactive
same,outcome,[16],inactive
same,outcome,[17],inactive
same,outcome,[18],inactive
CCCCCCCCCCCCCO,outcome,[1],inactive
same,AC50,[2],58.9 µM (active)
same,AC50,[3],37.8 µM (active)
same,outcome,[4],inactive
same,AC50,[5],39 µM (active)
same,AC50,[6],37.6 µM (active)
same,AC50,[7],35.8 µM (active)
same,AC50,[8],37 µM (active)
same,AC50,[9],37.4 µM (active)
same,outcome,[19],inactive
same,AC50,[10],32.1 µM (active)
same,AC50,[11],20.6 µM (active)
same,AC50,[12],38.6 µM (active)
same,AC50,[13],35.1 µM (active)
same,AC50,[14],31.8 µM (active)
same,outcome,[15],inactive
same,AC50,[17],38.9 µM (active)
same,AC50,[18],30.6 µM (active)
CCNc1cccc(C)c1,outcome,[1],inactive
same,outcome,[20],inactive
same,outcome,[3],inactive
same,outcome,[4],inactive
same,outcome,[5],inactive
same,outcome,[6],inactive
same,outcome,[7],inactive
same,outcome,[8],inactive
same,outcome,[9],inactive
same,outcome,[19],inactive
same,outcome,[10],inactive
same,outcome,[11],inactive
same,outcome,[12],inactive
same,outcome,[13],inactive
same,outcome,[14],inactive
same,outcome,[15],inactive
same,outcome,[16],inactive
same,outcome,[17],inactive
same,outcome,[18],inactive
Cc1cc(NC(=O)C(=O)O)cc(C)c1Oc1ccc(O)c2c1CCC2,outcome,[1],inactive
same,AC50,[20],0.00869 µM (active)
same,outcome,[3],inactive
same,outcome,[4],inactive
same,outcome,[5],inactive
same,outcome,[6],inactive
same,outcome,[7],inactive
same,outcome,[8],inactive
same,outcome,[9],inactive
same,outcome,[19],inactive
same,outcome,[10],inactive
same,outcome,[11],inactive
same,outcome,[12],inactive
same,outcome,[13],inactive
same,outcome,[14],inactive
same,outcome,[15],inactive
same,outcome,[17],inactive
same,outcome,[18],inactive
Cc1cccc(C)c1O,outcome,[1],inactive
same,outcome,[20],inactive
same,outcome,[3],inactive
same,outcome,[4],inactive
same,outcome,[5],inactive
same,outcome,[6],inactive
same,outcome,[7],inactive
same,outcome,[8],inactive
same,outcome,[9],inactive
same,outcome,[19],inactive
same,outcome,[10],inactive
same,outcome,[11],inactive
same,outcome,[12],inactive
same,outcome,[13],inactive
same,outcome,[14],inactive
same,outcome,[15],inactive
same,outcome,[17],inactive
same,outcome,[18],inactive
